# Targets with a hit are over-represented here; the source holds about 7,900 in all. About 0.6% of all pairs of compound and target were hits. A number with no mark means an inactive call.
# Columns and labels:
# Experiment in all cases: log2 fold change, soluble protein after heating vs DMSO (PISA); higher = thermal stabilisation; K562 cells, 10 uM, 30 min; active = over 0.2 and 3.5 SD of the protein, either way, in both replicates (recomputed)
# [1] = compound: C#Cc1cccc(Nc2ncnc3cc(OCCOC)c(OCCOC)cc23)c1 [erlotinib]
# Summary of the method: (§1)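 Quantification of soluble protein used TMTpro 16plex LC-MS/MS, with channel sums equalised. Samples were the supernatant after 21,000xg for 90 min of pooled aliquots from K562 cells (2×10^6 cells/mL) treated with 10 μM compound for 30 min, heated for 3 min over 48°C-58°C, and extracted in PBS with 0.5% NP-40 at 4°C. Values, from duplicates, describe thermal stability against control samples on a log2 fold-change scale.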
# [2] = compound: C/C(=N\NC(=O)C1=CC(=CC=C1)S(=O)(=O)N2CCOCC2)/C3=C(C=CC(=C3)Cl)O
# Summary of the method: as §1
# [3] = compound: C1=CC(=C(C=C1Cl)C2=NC3=NC=CN=C3C(=N2)NC4=CC=NC=C4)F
# Summary of the method: as §1
# [4] = compound: C1=CC(=CC=C1C2=NC3=C(N2)C=C(C=C3)C(=O)N)OC4=CC=C(C=C4)Cl
# Summary of the method: as §1
# [5] = compound: C1=CC2=C(C=CC(=C2)/C=C\3/C(=O)NC(=NCC4=CC=CS4)S3)N=C1
# Summary of the method: as §1
# [6] = compound: C1=CC2=NC=CN=C2C=C1/C=C/3\C(=O)NC(=O)S3
# Summary of the method: as §1
# [7] = compound: C1=CC=C(C=C1)C2=NC(=C(N2)C3=CC=NC=C3)C4=CC(=C(C=C4)Cl)O
# Summary of the method: as §1
# [8] = compound: C1=CC=C2C(=C1)C3=NNC4=CC=CC(=C43)C2=O
# Summary of the method: as §1
# [9] = compound: C1CCN(C1)C(=O)NC2=CC=CC(=C2)NC3=NC=C(C(=N3)NCCC4=CN=CN4)Br
# Summary of the method: as §1
# [10] = compound: C1CN(CCC1(CC2=CC=C(C=C2)Cl)N)C3=NC=NC4=C3C=CN4
# Summary of the method: as §1
# [11] = compound: C1COCCN1CCN2C3=CC=CC=C3N=C2NC(=O)C4=CC(=CC=C4)[N+](=O)[O-] [IRAK-1-4 Inhibitor I]
# Summary of the method: as §1
# [12] = compound: C=CC(=O)N1CCC[C@@H](n2nc(-c3ccc(Oc4ccccc4)cc3)c3c(N)ncnc32)C1 [ibrutinib]
# Summary of the method: as §1
# [13] = compound: CC(=O)c1cnc2ccc(-c3cc(Cl)c(O)c(Cl)c3)nc2c1N[C@H]1CC[C@H](CN(C)C)CC1
# Summary of the method: as §1
# [14] = compound: CC(C)(C)Cn1c(N)nc2ccc(-c3[nH]c(C(C)(C)C)nc3-c3ccc(F)cc3)nc21 [ralimetinib]
# Summary of the method: as §1
# [15] = compound: CC(C)(O)CC(=O)NCCn1ccc2ncnc(Nc3ccc(Oc4cccc(C(F)(F)F)c4)c(Cl)c3)c21
# Summary of the method: as §1
# [16] = compound: CC(C)C1=C2N=C(C=C(N2N=C1)NCC3=CC=CC=C3)NCCCCCCN
# Summary of the method: as §1
# [17] = compound: CC(C)C[C@@H](C=O)NC(=O)[C@H](CC(C)C)NC(=O)[C@H](CC(C)C)NC(=O)OCc1ccccc1
# Summary of the method: as §1
# [18] = compound: CC(C)N(C[C@H]1O[C@@H](n2cnc3c(N)ncnc32)[C@H](O)[C@@H]1O)[C@H]1C[C@@H](CCc2nc3cc(C(C)(C)C)ccc3[nH]2)C1 [pinometostat]
# Summary of the method: as §1
# [19] = compound: CC1=C(C(CC(=O)N1)C2=CC=C(C=C2)C(F)(F)F)C(=O)NC3=C(C=C4C(=C3)C=NN4)F
# Summary of the method: as §1
# [20] = compound: CC1=C(C2=C(C=C1)C(=O)C3=CC=CC=C3N2CCCN)C
# Summary of the method: as §1
# UniProt Q96RR4, sequence (Q96RR4 whole entry, looked up): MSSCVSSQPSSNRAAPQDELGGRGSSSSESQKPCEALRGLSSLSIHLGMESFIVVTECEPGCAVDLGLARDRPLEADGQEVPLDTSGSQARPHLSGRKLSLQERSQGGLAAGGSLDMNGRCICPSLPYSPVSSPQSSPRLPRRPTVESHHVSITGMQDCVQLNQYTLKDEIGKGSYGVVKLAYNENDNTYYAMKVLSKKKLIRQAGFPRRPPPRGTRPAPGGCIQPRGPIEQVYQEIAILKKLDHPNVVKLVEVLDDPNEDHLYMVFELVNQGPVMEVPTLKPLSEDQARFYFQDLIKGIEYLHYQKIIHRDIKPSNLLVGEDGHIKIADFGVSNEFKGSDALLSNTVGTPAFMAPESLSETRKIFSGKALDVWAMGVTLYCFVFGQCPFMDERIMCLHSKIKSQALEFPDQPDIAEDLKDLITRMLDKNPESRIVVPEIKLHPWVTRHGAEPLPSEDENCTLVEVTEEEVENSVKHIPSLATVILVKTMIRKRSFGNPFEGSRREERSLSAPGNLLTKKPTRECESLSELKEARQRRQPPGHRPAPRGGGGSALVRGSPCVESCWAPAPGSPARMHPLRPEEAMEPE
# UniProt O75794, sequence (O75794 whole entry, looked up): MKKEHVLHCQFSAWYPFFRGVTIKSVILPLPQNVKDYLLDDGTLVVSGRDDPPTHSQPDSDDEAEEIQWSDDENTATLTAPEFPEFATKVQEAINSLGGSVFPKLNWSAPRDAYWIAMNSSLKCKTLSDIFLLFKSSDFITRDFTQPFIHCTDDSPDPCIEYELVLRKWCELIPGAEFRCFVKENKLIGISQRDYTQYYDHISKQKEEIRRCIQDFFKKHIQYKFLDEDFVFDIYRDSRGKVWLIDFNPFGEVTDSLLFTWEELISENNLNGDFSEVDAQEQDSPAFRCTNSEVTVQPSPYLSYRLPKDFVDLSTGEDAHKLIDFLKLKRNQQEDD
# UniProt P19397, sequence (P19397 whole entry, looked up): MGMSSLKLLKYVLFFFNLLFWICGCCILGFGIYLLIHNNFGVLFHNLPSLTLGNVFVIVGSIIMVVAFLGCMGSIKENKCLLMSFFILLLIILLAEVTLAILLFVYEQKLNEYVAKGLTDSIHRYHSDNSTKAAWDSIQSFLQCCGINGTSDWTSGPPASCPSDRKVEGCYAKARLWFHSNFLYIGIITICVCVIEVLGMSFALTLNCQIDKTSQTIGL
# UniProt Q96SZ6, sequence (Q96SZ6 whole entry, looked up): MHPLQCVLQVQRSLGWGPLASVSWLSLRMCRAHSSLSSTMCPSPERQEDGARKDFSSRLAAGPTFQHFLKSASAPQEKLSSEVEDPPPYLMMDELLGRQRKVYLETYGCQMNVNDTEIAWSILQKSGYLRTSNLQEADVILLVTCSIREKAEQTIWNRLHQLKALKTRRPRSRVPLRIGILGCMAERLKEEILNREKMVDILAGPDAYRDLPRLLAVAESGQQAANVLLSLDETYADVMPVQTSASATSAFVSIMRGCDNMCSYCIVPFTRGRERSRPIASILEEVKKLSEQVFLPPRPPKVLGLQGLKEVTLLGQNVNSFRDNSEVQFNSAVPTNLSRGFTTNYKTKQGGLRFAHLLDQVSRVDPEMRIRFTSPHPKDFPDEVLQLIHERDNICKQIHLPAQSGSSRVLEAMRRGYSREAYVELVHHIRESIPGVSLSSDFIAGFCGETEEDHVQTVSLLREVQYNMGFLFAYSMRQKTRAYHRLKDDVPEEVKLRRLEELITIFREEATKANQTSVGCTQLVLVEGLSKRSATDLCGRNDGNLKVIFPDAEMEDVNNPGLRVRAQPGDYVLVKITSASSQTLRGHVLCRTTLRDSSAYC
# UniProt P83916, sequence (P83916 whole entry, looked up): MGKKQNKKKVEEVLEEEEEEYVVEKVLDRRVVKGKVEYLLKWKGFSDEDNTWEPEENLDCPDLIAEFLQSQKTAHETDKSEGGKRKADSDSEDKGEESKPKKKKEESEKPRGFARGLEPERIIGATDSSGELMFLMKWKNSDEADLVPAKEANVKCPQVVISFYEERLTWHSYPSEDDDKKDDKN
# UniProt P15954, sequence (P15954 whole entry, looked up): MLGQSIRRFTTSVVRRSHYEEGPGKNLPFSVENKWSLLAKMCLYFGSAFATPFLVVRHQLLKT
# UniProt Q96LT7, sequence (Q96LT7 whole entry, looked up): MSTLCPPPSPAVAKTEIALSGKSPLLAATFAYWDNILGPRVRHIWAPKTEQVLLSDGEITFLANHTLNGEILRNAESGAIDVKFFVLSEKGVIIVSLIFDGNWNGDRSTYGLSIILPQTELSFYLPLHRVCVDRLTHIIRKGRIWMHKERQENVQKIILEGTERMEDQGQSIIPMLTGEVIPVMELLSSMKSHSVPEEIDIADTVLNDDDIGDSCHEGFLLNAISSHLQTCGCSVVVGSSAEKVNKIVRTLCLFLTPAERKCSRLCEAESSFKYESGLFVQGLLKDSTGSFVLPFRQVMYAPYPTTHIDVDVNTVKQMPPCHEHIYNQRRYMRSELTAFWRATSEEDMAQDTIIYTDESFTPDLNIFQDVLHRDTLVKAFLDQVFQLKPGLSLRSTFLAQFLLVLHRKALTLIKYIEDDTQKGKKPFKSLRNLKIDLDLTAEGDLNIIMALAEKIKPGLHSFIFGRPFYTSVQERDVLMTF
# UniProt Q8IUI8, sequence (Q8IUI8 whole entry, looked up): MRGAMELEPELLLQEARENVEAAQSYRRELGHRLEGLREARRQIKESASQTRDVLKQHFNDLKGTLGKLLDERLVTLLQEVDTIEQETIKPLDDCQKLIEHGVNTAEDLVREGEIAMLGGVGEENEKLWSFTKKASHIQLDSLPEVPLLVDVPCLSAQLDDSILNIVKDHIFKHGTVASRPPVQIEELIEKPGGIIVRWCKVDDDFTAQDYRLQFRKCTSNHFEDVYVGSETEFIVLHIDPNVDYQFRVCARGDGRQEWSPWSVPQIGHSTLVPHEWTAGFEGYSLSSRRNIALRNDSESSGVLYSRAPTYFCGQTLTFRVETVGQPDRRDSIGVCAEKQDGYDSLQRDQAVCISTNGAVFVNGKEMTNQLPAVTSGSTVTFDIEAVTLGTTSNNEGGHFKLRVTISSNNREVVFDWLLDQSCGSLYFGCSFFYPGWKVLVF
Target,log2 fold change [1],log2 fold change [2],log2 fold change [3],log2 fold change [4],log2 fold change [5],log2 fold change [6],log2 fold change [7],log2 fold change [8],log2 fold change [9],log2 fold change [10],log2 fold change [11],log2 fold change [12],log2 fold change [13],log2 fold change [14],log2 fold change [15],log2 fold change [16],log2 fold change [17],log2 fold change [18],log2 fold change [19],log2 fold change [20]
CDK5RAP1 (UniProt Q96SZ6),0.076,-0.555 (active),0.046,-0.025,0.134,-0.03,0.069,0.078,0.072,-0.029,-0.067,0.018,0.111,-0.057,-0.055,-0.066,-0.015,0.025,-0.038,0.099
C9orf72 (UniProt Q96LT7),0.095,0.021,0.02,-0.012,-0.068,-0.068,-0.086,-0.057,-0.205,0.211,0.016,0.022,-0.001,0.035,-0.051,0.029,-0.019,0.135,-0.095,0.048
CDC123 (UniProt O75794),-0.039,0.038,0.011,0.036,-0.021,0.032,0.048,-0.001,-0.001,0.023,-0.023,-0.009,-0.026,-0.015,-0.088,-0.05,0.037,-0.009,0,0.001
CD53 (UniProt P19397),0.041,0.028,0.059,-0.006,0.064,0.01,-0.221,-0.086,-0.001,-0.007,0.097,0.033,-0.026,-0.24,-0.021,0.229,0.051,-0.014,-0.004,0.105
CAMKK2 (UniProt Q96RR4),-0.091,-0.047,-0.026,-0.232,-0.059,-0.081,-0.122,-0.037,-0.19,0.23,-0.05,-0.069,0.131,-0.117,0.002,0.069,-0.052,0.142,0.039,-0.025
CRLF3 (UniProt Q8IUI8),0.09,-0.034,0.036,-0.015,0.076,0.019,-0.018,-0.028,0.027,-0.04,0,-0.047,-0.079,0.008,-0.122,-0.166,0.013,-0.001,0.015,-0.035
CBX1 (UniProt P83916),0.025,-0.044,0.022,0.072,0.004,0.089,-0.055,-0.026,-0.007,-0.027,-0.105,-0.001,-0.038,-0.054,0.013,0.034,-0.007,-0.143,-0.026,-0.288 (active)
COX7C (UniProt P15954),-0.006,0.134,0.209,0.154,-0.174,0.073,0.08,0.27,-0.003,0.047,-0.013,0.057,-0.013,0.301,0.041,0.184,0.074,0.092,0.022,0.009
